The panel holds about 83,000 compounds, 20% with a hit somewhere; the sample as a whole holds those more often.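 A percent growth of 40 corresponds to 60% growth inhibition; 0 means no net growth; -100 means all cells died. Active threshold: below 10.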 Unmarked numbers belong to inactive results. Activity calls are given as the source filed them.

This experiment deals with HT29 colon. Put plainly: NCI-60 one-dose screen, 48 h (100 = growth as untreated, 0 = no growth, -100 = all killed). The following applies: 10 µM unless noted.
Take `c1ccc(Cn2cnc3ccc(-c4nc(-c5ccc6c(c5)ncn6C5CCCCC5)cn5ccnc45)cc32)cc1`: the growth is -48.7% (active). In the case of `N/C(=N\C(N)=N\c1nc2ccccc2s1)c1cccc(Cl)c1`, the growth was 95.1%. The value for `O=C(Cc1ccccc1)NNc1nc(Cl)nc(N2CCN(C(c3ccccc3)c3ccccc3)CC2)n1` was 72.6%.

On to `CCN(CC)c1ccc(C(=O)c2ccccc2)cc1`, for which the growth was 95%. The result for `O=C(Nc1ncc(Cc2cc(Cl)ccc2Cl)s1)c1cccs1` reads 24.3%; that for `COc1cc(C2C3CC4CCCC[C@H]4N3[C@@]3(C(=O)Nc4cc(Cl)ccc43)C2C(=O)c2nc3ccccc3[nH]2)cc(OC)c1OC` (some centres not stated), 35.6%. The result for `CC(=O)[C@@H]1CC[C@]2(C(N)=O)CC[C@]3(C)[C@H](CC[C@@H]4[C@@]5(C)CCCNC(C)(C)[C@@H]5CC[C@]43C)[C@@H]12` reads 3.98% (active); that for `Cc1cccc(C)c1N=c1oc2ccc(Cl)cc2nc1-c1ccccc1O`, 80.5%; that for `O=S(=O)(NCCCNc1nccc(-c2c(-c3cccc(O)c3)nc3occn23)n1)c1ccc(Cl)cc1`, 36.3%. The value for `N#C/C(=C\c1ccc([N+](=O)[O-])s1)c1nc2cc(Br)ccc2s1` was 21.8%. In the case of `Oc1ccc(C(c2ccc(O)cc2)c2ccc(Br)cn2)cc1`, the growth is 70.5%. The result for `Cc1nc2sccn2c1-c1cn2ccsc2n1` reads 99.3%; that for `CCOC(=O)/C(C#N)=C1/NNC(=Nc2cccnc2)S1`, 98.3%; that for `O=S(=O)(NCCCNc1nccc(-c2c(-c3cccc(F)c3)nc3sccn23)n1)c1cccc2ccccc12`, 1.97% (active). The value for `CCCNC(=O)Oc1ccc(/C(=C(\C)c2ccccc2)c2ccc(OCCCN(C)C)cc2)cc1` was 5.5% (active); that for `O=C(CSc1nc2sc3c(c2c(=O)n1-c1ccc(Cl)cc1)CCCC3)Nc1nc(-c2cccc(Br)c2)cs1` was 61.7%; that for `O=C1c2ccc3c4c(ccc(c24)C(=O)N1CCCNCc1ccccc1F)C(=O)N(CCCNCc1ccccc1F)C3=O` was -77% (active). The result for `CCN(CC)c1ccc(/C=N/NC(=O)CSc2nc3ccccc3c(=O)n2CCc2ccc(S(N)(=O)=O)cc2)c(O)c1` reads 42.4%. With `CCCCCN1C=C/C(=C\C(=O)N(C)c2ccc(Oc3ccccc3)cc2)c2ccccc21`, the growth was 53.6%. The value for `C/C=C(\C)C(=O)NC1=CC[C@@]2(C)C(=CCC3C2CC[C@@]2(C)C3CC[C@@H]2C(C)N(C)C)C1=O` (some centres not stated) was -19.7% (active); that for `C[C@H]1[C@H](C)CC[C@]2(C(=O)NCC#CCN3CCN(C)CC3)CC[C@]3(C)C(=CC[C@@H]4[C@@]5(C)Cc6c([nH]c7ccccc67)C(C)(C)[C@@H]5CC[C@]43C)[C@H]12` was 19.3%; that for `CCOC(=O)c1cc(C(=O)c2ccc(Br)cc2)n2ccc(/C=C/c3cc[n+](CC(=O)c4ccc(OC)cc4)cc3)cc12` was 34.3%. The result for `NC(=NCCCOc1ccc(F)cc1)Nc1ccc(I)cc1` reads 38.2%; that for `O=C(/C=C(/C=C/c1coc2ccccc12)OB(F)F)/C=C/c1coc2ccccc12`, 100%; that for `COc1cc(NC(=O)CSc2nc3ccc(C)cc3c(=O)n2Cc2ccccc2)cc(OC)c1OC`, 70.6%. The value for `Oc1ccc(C2c3ccccc3Oc3ccccc32)c2cccnc12` was 21.7%. As to `Cc1ccc(C(=O)/C(=C\c2ccc([N+](=O)[O-])cc2)S(=O)Cc2ccc(F)cc2)cc1` (configuration not stated), the growth was -49.1% (active). In the case of `COc1cc2oc(-c3cccc(C(=O)Nc4ccccc4)c3)cc(=O)c2c(O)c1OC`, the growth is 54.2%. The value for `COc1ccc(C(=O)/C=C/c2cc3ccccc3n3nnnc23)cc1` was 110%; that for `Cc1nc2sccn2c1-c1nc2sccn2c1/C=C1/C(=O)Nc2ccccc21` was 0.756% (active). The result for `COc1cc2c(c(OC)c1OC)CCC(c1cccc(NC(=O)c3cccc(Br)c3)c1)O2` (configuration not stated) reads 87%; that for `CCCCCN1C=C/C(=C\C(=O)N(C)c2ccccc2Br)c2ccccc21`, 98.3%; that for `COc1ccc(C(=O)c2cc(OC)c(OC)c(OC)c2)cc1O`, 14.7%. In the case of `CC(C)(C)c1cc(C=O)cc(C(C)(C)C)c1O`, the growth was 102%. In the case of `CCOC(=O)c1nc2c3ccccc3ccn2c1C(=O)OCC`, the growth was 105%. The result for `CC(C)=CCC[C@](C)(O)[C@H]1CC[C@]2(C)[C@@H]1CC[C@@H]1[C@@]3(C)C/C(=C/c4ccccc4)C(=O)C(C)(C)[C@@H]3CC[C@]12C` reads 99.9%; that for `C=C(C)[C@@H]1CC[C@]2(C(=O)N3CCN(C)CC3)CC[C@]3(C)[C@H](CC[C@@H]4[C@@]5(C)CC[C@H](O)C(C)(C)[C@@H]5CC[C@]43C)[C@@H]12`, -90.4% (active).

Values taken from PubChem BioAssay (NCI).
